# Source: PubChem (National Center for Advancing Translational Sciences (NCATS))
# Pf growth 96h – Primary qHTS for delayed death inhibitors of the malarial parasite plastid, 96 hour incubation; 320,000 compounds, 6.9% hits; AID 504834, 2011; Potency, µM (series often up to 28.7 µM), for inactives: top-dose activity change, negative = inhibition, usual class: inhibitors; P. falciparum luciferase reporter growth, 96 h; note: potency is the fitted concentration of half-maximal effect; % is set by controls: 0 for no effect and ±100 for the full control effect
#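 P. falciparum expressing integrated firefly luciferase grown in erythrocytes (2% hematocrit, 0.05% parasitemia final) with compounds for 96 hours at 37 C, 5% CO2. Growth inhibition read as loss of luminescence after adding luciferase detection reagent.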
# Pf growth 48h – Primary qHTS for delayed death inhibitors of the malarial parasite plastid, 48 hour incubation; P. falciparum luciferase growth in erythrocytes, 48 h; 310,000 compounds, 5.9% hits; Potency, µM (highest dose often 28.7 µM), for the others: at the highest dose activity change, negative = inhibition, actives largely listed as inhibitors; note: potency is the fitted concentration of half-maximal effect; % is set by controls: 0 for no effect and ±100 for the full control effect
#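 Cell-based growth assay: transgenic P. falciparum expressing firefly luciferase, cultured in red cells within RPMI 1640 containing 0.5% w/v Albumax, 24 mM bicarbonate and gentamycin. A drop in luciferase activity indicates inhibition.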
# Lassa entry inh – qHTS for Inhibitors of binding or entry into cells for Lassa Virus | Lassa virus pseudotype entry inhibition, cell reporter | Potency, µM (series often up to 37.9 µM), inactives show top-dose activity change, negative = inhibition, hits mostly inhibitors | 300,000 compounds, 1.2% hits | AID 540256, 2011; calls by dose curve; tested in HEK293 cells; note: potency is the fitted concentration of half-maximal effect; % is set by controls: 0 for no effect and ±100 for the full control effect; nearly all actives have a fitted effect of over 50% in size
# Marburg entry inh – qHTS for inhibitors of binding or entry into cells for Marburg Virus. Marburg virus pseudotyped entry inhibition, cell reporter. Potency, µM (doses to about 37.8 µM), for the others: top-dose activity change, negative = inhibition, actives largely listed as inhibitors. 300,000 compounds, 1.8% hits; calls by dose curve; tested in HEK293 cells; note: potency is the fitted concentration of half-maximal effect; % is set by controls: 0 for no effect and ±100 for the full control effect
# Cycloheximide cs – Cycloheximide Counterscreen for Small Molecule Inhibitors of Shiga Toxin; cell reporter, cycloheximide protein synthesis inhibition counterscreen; AID 2314, 2010; max response, %; 300,000 compounds, 12% hits; in the data active = max response mostly above about 13%, no sharp cut-off; inactive = mostly below about 14%; note: read at 38.3 µM for the half of the compounds with a filed dose; 0% is about no effect
# Shiga inhibitor – A qHTS for Small Molecule Inhibitors of Shiga Toxin. Vero cells, Shiga toxin protein synthesis inhibition reporter. inhibition, % at 38.7 µM. 290,000 compounds, 9.2% hits; in the data active = inhibition mostly above about 28%, no sharp cut-off; inactive = mostly below about 43%; note: 0% is about no effect
# * marks the source's active call; other numbers are inactive results; i = inactive; u = inconclusive; x = no result given; [ ] = another dose, or the depositor's remark. Shown are actives, neighbours in structure and some others; about 19% of the full set was active somewhere. Unless noted, calls come from the whole dose curve; as a rule, active = well fitted inhibition curve with a large enough effect; inconclusive = small, poorly fitted or top-dose-only effect, or another doubt; inactive = no such curve, though single readings can be large or run the other way.
SMILES,Pf growth 96h,Pf growth 48h,Lassa entry inh,Marburg entry inh,Cycloheximide cs,Shiga inhibitor
C=CCNC(=S)N/N=C(\C)c1cc(OC)c(OC)c(OC)c1,u,-11%,-1%,4%,-7,-9
COCCCN(C(=O)c1ccc2ccccc2n1)c1c(N)n(Cc2ccccc2)c(=O)[nH]c1=O,109%,113%,x,x,x,x
CCOC(=O)c1c(C)[nH]c(C(=O)COC(=O)c2ccccc2NC(=O)c2ccco2)c1C,35%,-4%,-2%,-28%,8,-7
COc1ccc(N2CCN(C(=O)C3Cc4ccccc4N3C(C)=O)CC2)cc1 (stereo not given),x,x,12%[46.1 µM],x,x,x
COc1ccc(CNC(=O)c2ccc(NC(=O)N3CCSc4ncccc43)cc2)c(OC)c1,x,x,-12%[46.1 µM],x,x,x
CCCC(=O)Nc1cccc(S(=O)(=O)N(C)c2ccccc2)c1,-24%,-14%,u,4%,-1,-6
Cc1c(C)c2ccc(OCC(=O)N3CC[C@@]4(O)CCCC[C@H]4C3)cc2oc1=O,u,-24%,x,x,1,1
c1ccc(-c2ccccc2OCCN2CCCC2)cc1,13µM*,6%,-28%[46.1 µM],u,0,-14
CC(C)NCC(O)COc1ccc(Br)cc1 (stereo not given),3%,u,-14%,u,-3,25
Cc1cccc(NC(=O)c2cc(NC(=O)c3ccco3)ccc2N2CCCCC2)c1,u,4.7µM*,-8%,5%,-1,-12
Cc1ccc(C)c(OCC(O)CN2CCC(Cc3ccccc3)CC2)c1 (stereo not given),u,7.4µM*,x,x,-4,-2
C=CCOc1ccc(CNCc2cccnc2)cc1,u,19%,u,-8%,8.5*,15
Cc1cccc(OCCn2c(S(=O)(=O)O)nc3ccccc32)c1,-2%,2%,11%,-11%,0,1
CCN1CCc2nc(NC(=O)c3ccccc3)sc2C1,196%,157%,2%,-22%,10,26
COc1ccc(S(=O)(=O)N(CC(=O)O)c2ccccc2)cc1,4%[5.75 µM],u,7%,13%,-3,-5
Cc1ccccc1Nc1c(-c2cccnc2)nc2ccc(Br)cn12,-26%,u,x,x,11,-4
O=C(CCSCc1ccccc1Cl)NC1CCCCC1,6%,39%,1%,28%[46.1 µM],37*,95*
OC(CNCc1ccc(F)cc1)(c1ccccc1)c1ccc(F)cc1 (stereo not given),1.7µM*,2.6µM*,0%,-19%,1,-9
Cc1c(Br)c([N+](=O)[O-])nn1CC(=O)Nc1c(C)n(C)n(-c2ccccc2)c1=O,2.9µM*,17%,x,x,1,-8
O=C(CSc1nnc(-c2ccc(F)cc2)n1-c1ccccc1)NCCN1C(=O)CSC1=O,3%,3%,0%,u,9,41
Cc1nn(C)c(C)c1/C=C(\C#N)C(N)=O,1%,-12%,u,-15%,-3,4
Cc1ccccc1NC(=O)c1ccc2c(c1)C(=O)N(CCC(C)C)C2=O,1%,x,-10%,11%,-3,-10
O=C(Nc1ccc(C(=O)Oc2ccccc2)c(O)c1)c1ccccc1,18%,u,5%[46.1 µM],u,28*,82*
O=C(Cc1ccccc1)N/N=C/c1ccccc1Cl,u,-23%,1%,u,41*,53
Cc1ccc(-c2cc(C(=O)N3CC(C)OC(C)C3)c3ccccc3n2)o1 (stereo not given),1%,-1%,14%,9%,x,x
SMILES,Pf growth 96h,Pf growth 48h,Lassa entry inh,Marburg entry inh,Cycloheximide cs,Shiga inhibitor
CCc1noc(C)c1C(=O)Nc1nnc(CC(C)C)s1,3%,-24%,-1%,13%[46.1 µM],x,x
O=[N+]([O-])c1cc(F)c(N2CCCC2)cc1N1CCNCC1,-3%,6%,x,x,-5,-17
COc1ccc(-c2nn(-c3ccccc3)cc2/C=N/NC(=O)c2cccc(S(=O)(=O)Nc3ccccc3Cl)c2)cc1,2.9µM*,9.3µM*,u,u,16,22
COc1ccc(CNc2nc(-c3cccnc3)nn2C(=O)C(C)C)cc1,-17%,u,19%[46.1 µM],20%[46.1 µM],4,11
CCOCC(O)CNC(=O)c1ccc2nc(Cc3ccc(OC)c(OC)c3)oc2c1 (stereo not given),-20%,-9%,21%[46.1 µM],u,2,10
CC(=O)c1ccc(OCc2cc(C(=O)N3CCCCCCC3)no2)cc1,13µM*,-10%,-26%,u,57*,57*
O=c1c2ccccc2cnn1-c1ccc(Cl)nn1,42%,100%,21%,u,18*,42*
CC(=O)Oc1c(C)c2c3c(c1OC(C)=O)[C@@H](C)CC[C@@H]3[C@@H](C)C[C@H]2C=C(C)C,u,12µM*,x,x,x,x
O=C(CSc1nc(-c2ccccc2)cs1)NCCN1C(=O)CSC1=O,94%,48%,11%,7%,30*,38
CCC1=NN2C(=N)/C(=C\c3cccn3-c3cccc(Cl)c3)C(=O)N=C2S1,5%,u,u,-8%[46.1 µM],-3,11
O=C(NCc1cccs1)c1cc2c(s1)-c1ccccc1OC2,-24%,1%,u,6%,20*,32
CC1(C)CC(=O)C2=C(C1)c1c(ccc3ccccc13)NC2c1ccc(OCC(=O)O)cc1 (stereo not given),-29%,10µM*,x,x,6,-4
COc1ccc(N(C(=O)c2ccco2)C(C(=O)NC2CCCC2)c2ccncc2)cc1 (stereo not given),10%,5%,-13%[46.1 µM],-12%[46.1 µM],1,-10
CC(=O)Nc1ccn(C2CC3OCC(NC(=O)C4CCCN4C(=O)OC(C)(C)C)C3O2)c(=O)n1 (stereo not given),x,x,x,x,-3,-14
O=C(COc1ccc(Cl)cc1Cl)Nc1ccc(CN2CCOCC2)cc1,2%,-5%,x,x,-1,-2
Cc1ccc(N=Nc2ccc3ccccc3c2O)cc1,122%,94%,4.5µM*,u,44*,x
CNC(=O)c1c(NC(=O)c2ccco2)sc2c1CCCC2,15%,20%,-20%[46.1 µM],17%[46.1 µM],29*,32
